Measured values from PubChem BioAssay (NCATS).
Values without a mark were called inactive. Results filed as inconclusive are left out. Active and inactive are the calls of the source. Calls come from the whole dose curve; as a rule, active = well fitted curve in the direction sought with a large enough effect; inconclusive = small, poorly fitted or top-dose-only effect, or another doubt; inactive = no such curve, though single readings can be large; an effect the other way counts as inactive or inconclusive.

System: not listed separately
Test: Primary fluorescence-based thiol-reactive (MSTI) qHTS assay for identification of artifact compounds. (AID 1845221); note: nearly all actives have a fitted effect of over 65% in size;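 for activity change, negative = thiol reactive: thiol-reactive compounds lower the probe fluorescence signal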
Settings: MSTI thiol-reactivity probe, 1 h; series mostly up to 53.8 µM; activity change, negative = thiol reactive: at the top concentration
In short: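 In PBS pH 7.4 with 2% DMSO, each compound met 4 uM MSTI for one hour at ambient temperature, shielded from light, before fluorescence detection.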
Potency is the fitted concentration of half-maximal effect.

**Q.** Which “activity change, negative = thiol reactive” value (“activity change” below) does the source give for `CCOc1c2c(c(OCC)c3ccccc13)C(=O)N(c1ccc(CC(=O)NS(=O)(=O)c3ccccc3)cc1)C2` here?
**A.** -24.9%

**Q.** With `C/C=C(/C)C(=O)O[C@H]1C=C(C)C[C@H](OC(=O)c2ccc(O)cc2)C2[C@](O)(C(C)C)CC[C@@]21C` (stereo not given in full) as the molecule, how does the “activity change” value read?
**A.** 57% [at 25.6 µM]

**Q.** Which “activity change” value does the source give for `O=C(O)C[C@@H](NC(=O)c1cc(-c2ccc(-c3ccncc3)cc2)cs1)c1ccccc1` here?
**A.** 184%

**Q.** Which “activity change” value does the source give for `COc1cccc(-n2nc(C(=O)O)cc2-c2ccc(C3CCCCC3)c(Cl)c2)c1` here?
**A.** 78.2%

**Q.** For `CC1C/C=C/C=C\CCCCC(O)C/C=C/C(=O)O1` (stereo not given), which “activity change” value is on record?
**A.** 48.3%

**Q.** For `O=C(O)c1cnn(-c2nc3cc(OC(F)(F)F)c(Cl)cc3[nH]2)c1`, which “activity change” value is on record?
**A.** -21.2%

**Q.** Which “activity change” value does the source give for `CC(NCc1ccc(OCc2cccc(F)c2)cc1)C(N)=O` (stereo not given) here?
**A.** 8.43%

**Q.** For `CCC[C@@H]1C[C@@H](C(=O)N[C@H](C(C)Cl)[C@H]2O[C@H](SC)[C@H](O)[C@@H](O)[C@H]2O)N(C)C1` (stereo not given in full), which “activity change” value is on record?
**A.** 35.9%

**Q.** With `C[C@@H]1O[C@@H](O[C@H]2[C@H](O)[C@@H](O)[C@H](OC[C@H]3O[C@@H](OC(=O)[C@]45CCC(C)(C)C[C@H]4C4=CCC6[C@@]7(C)C[C@H](O)[C@H](O[C@@H]8O[C@H](CO)[C@@H](O)[C@H](O)[C@H]8O)[C@@](C)(C(=O)O)C7CC[C@@]6(C)[C@]4(C)CC5)[C@H](O[C@@H]4O[C@H](CO)[C@@H](O)[C@H](O)[C@H]4O)[C@@H](O)[C@@H]3O)O[C@@H]2CO)[C@H](O)[C@H](O)[C@H]1O` (stereo not given in full) as the molecule, how does the activity change, negative = thiol reactive read?
**A.** 1.9% [at 11.5 µM]

**Q.** Which “activity change” value does the source give for `C=C1C[C@@]23CC[C@@H]4[C@](C)(C(=O)O)CCC[C@@]4(C)C2=CC[C@H]1C3` here?
**A.** 81.9%

**Q.** Which “activity change” value does the source give for `NC1CCC(N[C@@H]2C[C@H]2c2ccccc2)CC1` (stereo not given in full) here?
**A.** 1.47%

**Q.** Which “activity change” value does the source give for `Cc1ccc2c(c1)C=Cc1cc(C)ccc1C2c1cn(Cc2ccc(C(=O)Nc3nn[nH]n3)o2)c(=O)[nH]c1=S` here?
**A.** 120%

**Q.** With `N#CC1C(=O)Nc2scc(-c3ccc(-c4ccccc4O)cc3)c2C1=O` (stereo not given) as the molecule, how does the “activity change” value read?
**A.** 71.5%

**Q.** For `C/C=C/C=C/C=C/C(=O)O[C@@H]1C=C(CO)C(O)(C(=O)O)[C@@]2(C)CCCC(C)(C)[C@H]12` (stereo not given in full), which “activity change” value is on record?
**A.** 7.95% [at 25.6 µM]

**Q.** With `CCOC(=O)[C@H](CCc1ccccc1)N[C@@H](C)C(=O)N1C2CCCCC2C[C@H]1C(=O)O` (stereo not given in full) as the molecule, how does the “activity change” value read?
**A.** 28.6%

**Q.** Which “activity change” value does the source give for `COC1C=C([C@@H]2CC=C3[C@@]4(C)C(CC[C@]32C)[C@@]2(C)C=CC(=O)C(C)(C)C2C[C@H]4OC(C)=O)C(=O)O1` (stereo not given in full) here?
**A.** 15.9% [at 25.6 µM]

**Q.** Which “activity change” value does the source give for `CC(C)c1nc(N(C)S(C)(=O)=O)nc(-c2ccc(F)cc2)c1/C=C/[C@@H](O)C[C@@H](O)CC(=O)O` here?
**A.** 48.9%

**Q.** With `O=C(NC[C@H](O)CN1CCc2ccccc2C1)c1cc(NC2COC2)ncn1` as the molecule, how does the “activity change” value read?
**A.** -5.12%

**Q.** For `CC(C)(C)NCC(O)COc1cccc2c1CCCC2=O` (stereo not given), which “activity change” value is on record?
**A.** -7.75%

**Q.** Which “activity change” value does the source give for `CCC[C@@H]1C[C@@H](C(=O)N[C@@H]([C@H]2O[C@H](SC)[C@H](O)[C@@H](O)[C@@H]2O)[C@@H](C)O)N(C)C1` here?
**A.** 8.03%

**Q.** For `OC[C@H]1O[C@@H](Oc2cc(O)cc(-c3cc4ccc(O)cc4o3)c2)[C@H](O)[C@@H](O)[C@@H]1O`, which Potency is on record?
**A.** 5.19 µM (active)

**Q.** Which “activity change” value does the source give for `Cc1nnc(C(C)C)n1C1CC2CCC(C1)N2CCC(NC(=O)C1CCC(F)(F)CC1)c1ccccc1` (stereo not given) here?
**A.** 28.3%

**Q.** Which “activity change” value does the source give for `COC(=O)[C@@H]1C2CC3c4[nH]c5ccccc5c4CCN3CC2CC[C@@H]1O` (stereo not given in full) here?
**A.** -14%

**Q.** Which “activity change” value does the source give for `C[C@@H]1C/C=C/C=C\C=C\C=C\[C@H](O[C@@H]2O[C@H](C)[C@@H](O)[C@H](N)[C@@H]2O)C[C@@H]2O[C@](O)(C[C@@H](O)C[C@H]3O[C@@H]3/C=C/C(=O)O1)C[C@H](O)[C@H]2C(=O)O` here?
**A.** 15.5% [at 25.6 µM]

System: Nanoluciferase (engineered Oplophorus gracilirostris luciferase)
Test: Primary Nanoluciferase (NLuc) qHTS assay for identification of artifact compounds. (AID 1845222);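 for activity, negative = inhibition: 0% = DMSO and -100% = no enzyme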
Settings: NLuc-conditioned medium, Nano-Glo luminescence, 5 min; series mostly up to 54.1 µM; activity, negative = inhibition: at the top concentration
In short: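 Compounds are pinned into diluted (1:55) conditioned medium of NLuc-expressing S16 cells and held 15 min at room temperature protected from light. Nano-Glo substrate follows, and luminescence is read 5 min later.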

**Q.** For `CCOc1c2c(c(OCC)c3ccccc13)C(=O)N(c1ccc(CC(=O)NS(=O)(=O)c3ccccc3)cc1)C2`, which Potency is on record?
**A.** 12 µM (active)

**Q.** Which “activity, negative = inhibition” value does the source give for `C/C=C(/C)C(=O)O[C@H]1C=C(C)C[C@H](OC(=O)c2ccc(O)cc2)C2[C@](O)(C(C)C)CC[C@@]21C` (stereo not given in full) here?
**A.** 3% [at 25.7 µM]

**Q.** With `CC[C@@H](c1ccc(F)c(F)c1)n1c(C(=O)OC)c(-c2ccno2)[nH]c1=S` as the molecule, how does the “activity, negative = inhibition” value read?
**A.** -20%

**Q.** With `COc1cccc(-n2nc(C(=O)O)cc2-c2ccc(C3CCCCC3)c(Cl)c2)c1` as the molecule, how does the “activity, negative = inhibition” value read?
**A.** 0.887%

**Q.** With `CC1C/C=C/C=C\CCCCC(O)C/C=C/C(=O)O1` (stereo not given) as the molecule, how does the “activity, negative = inhibition” value read?
**A.** 3.4%

**Q.** Which “activity, negative = inhibition” value does the source give for `CC(NCc1ccc(OCc2cccc(F)c2)cc1)C(N)=O` (stereo not given) here?
**A.** 0%

**Q.** For `CCC[C@@H]1C[C@@H](C(=O)N[C@H](C(C)Cl)[C@H]2O[C@H](SC)[C@H](O)[C@@H](O)[C@H]2O)N(C)C1` (stereo not given in full), which “activity, negative = inhibition” value is on record?
**A.** 2.53%

**Q.** For `C[C@@H]1O[C@@H](O[C@H]2[C@H](O)[C@@H](O)[C@H](OC[C@H]3O[C@@H](OC(=O)[C@]45CCC(C)(C)C[C@H]4C4=CCC6[C@@]7(C)C[C@H](O)[C@H](O[C@@H]8O[C@H](CO)[C@@H](O)[C@H](O)[C@H]8O)[C@@](C)(C(=O)O)C7CC[C@@]6(C)[C@]4(C)CC5)[C@H](O[C@@H]4O[C@H](CO)[C@@H](O)[C@H](O)[C@H]4O)[C@@H](O)[C@@H]3O)O[C@@H]2CO)[C@H](O)[C@H](O)[C@H]1O` (stereo not given in full), which activity, negative = inhibition is on record?
**A.** 4.14% [at 11.6 µM]

**Q.** For `C=C1C[C@@]23CC[C@@H]4[C@](C)(C(=O)O)CCC[C@@]4(C)C2=CC[C@H]1C3`, which “activity, negative = inhibition” value is on record?
**A.** 0%

**Q.** For `NC1CCC(N[C@@H]2C[C@H]2c2ccccc2)CC1` (stereo not given in full), which “activity, negative = inhibition” value is on record?
**A.** 2.4%

**Q.** Which “activity, negative = inhibition” value does the source give for `Nc1nc(CC(=O)Nc2ccc(CCNCC(O)c3ccccc3)cc2)cs1` (stereo not given) here?
**A.** 4.91%

**Q.** Which “activity, negative = inhibition” value does the source give for `c1ccc(Nc2nc3c(s2)CCCc2[nH]ncc2-3)nc1` here?
**A.** 1.27%

**Q.** Which “activity, negative = inhibition” value does the source give for `Cc1ccc2c(c1)C=Cc1cc(C)ccc1C2c1cn(Cc2ccc(C(=O)Nc3nn[nH]n3)o2)c(=O)[nH]c1=S` here?
**A.** 4.29%

**Q.** Which “activity, negative = inhibition” value does the source give for `O=C(O[C@H]1[C@@H]2C=CO[C@@H](O[C@@H]3O[C@H](CO)[C@@H](O)[C@H](O)[C@H]3O)[C@@H]2[C@@]2(CO)O[C@@H]12)c1ccc(O)cc1` here?
**A.** 2.27% [at 25.7 µM]

**Q.** For `C#Cc1cnc2[nH]c(=O)n(C(CC)CC)c2n1`, which “activity, negative = inhibition” value is on record?
**A.** 0.135%

**Q.** With `CCOC(=O)[C@H](CCc1ccccc1)N[C@@H](C)C(=O)N1C2CCCCC2C[C@H]1C(=O)O` (stereo not given in full) as the molecule, how does the “activity, negative = inhibition” value read?
**A.** 1.06%

**Q.** With `COC1C=C([C@@H]2CC=C3[C@@]4(C)C(CC[C@]32C)[C@@]2(C)C=CC(=O)C(C)(C)C2C[C@H]4OC(C)=O)C(=O)O1` (stereo not given in full) as the molecule, how does the “activity, negative = inhibition” value read?
**A.** 2.66% [at 25.7 µM]

**Q.** Which “activity, negative = inhibition” value does the source give for `CC(C)c1nc(N(C)S(C)(=O)=O)nc(-c2ccc(F)cc2)c1/C=C/[C@@H](O)C[C@@H](O)CC(=O)O` here?
**A.** 1.11%

**Q.** For `O=C(NC[C@H](O)CN1CCc2ccccc2C1)c1cc(NC2COC2)ncn1`, which “activity, negative = inhibition” value is on record?
**A.** 4.98%

**Q.** With `CC(C)(C)NCC(O)COc1cccc2c1CCCC2=O` (stereo not given) as the molecule, how does the “activity, negative = inhibition” value read?
**A.** 4.07%

**Q.** For `Cn1c(=O)cc(N2CCCC(N)C2)n(Cc2ccccc2C#N)c1=O` (stereo not given), which “activity, negative = inhibition” value is on record?
**A.** 4.9%

**Q.** Which “activity, negative = inhibition” value does the source give for `CCC[C@@H]1C[C@@H](C(=O)N[C@@H]([C@H]2O[C@H](SC)[C@H](O)[C@@H](O)[C@@H]2O)[C@@H](C)O)N(C)C1` here?
**A.** 0%

**Q.** For `OC[C@H]1O[C@@H](Oc2cc(O)cc(-c3cc4ccc(O)cc4o3)c2)[C@H](O)[C@@H](O)[C@@H]1O`, which “activity, negative = inhibition” value is on record?
**A.** -7.69% [at 25.7 µM]

**Q.** Which “activity, negative = inhibition” value does the source give for `Cc1nnc(C(C)C)n1C1CC2CCC(C1)N2CCC(NC(=O)C1CCC(F)(F)CC1)c1ccccc1` (stereo not given) here?
**A.** 0%

**Q.** With `COC(=O)[C@@H]1C2CC3c4[nH]c5ccccc5c4CCN3CC2CC[C@@H]1O` (stereo not given in full) as the molecule, how does the “activity, negative = inhibition” value read?
**A.** 3.17%

**Q.** Which “activity, negative = inhibition” value does the source give for `C[C@@H]1C/C=C/C=C\C=C\C=C\[C@H](O[C@@H]2O[C@H](C)[C@@H](O)[C@H](N)[C@@H]2O)C[C@@H]2O[C@](O)(C[C@@H](O)C[C@H]3O[C@@H]3/C=C/C(=O)O1)C[C@H](O)[C@H]2C(=O)O` here?
**A.** 1.16% [at 25.7 µM]

**Q.** With `CC(=O)Oc1cc2c(s1)CCN([C@H](C(=O)C1CC1)c1ccccc1F)C2` as the molecule, how does the “activity, negative = inhibition” value read?
**A.** -4.74%

**Q.** For `COc1cc(C(O)C(CO)Oc2ccc(CCCO[C@@H]3O[C@@H](C)[C@H](O)[C@@H](O)[C@H]3O)cc2OC)ccc1O` (stereo not given in full), which “activity, negative = inhibition” value is on record?
**A.** -0.579% [at 25.7 µM]

**Q.** Which “activity, negative = inhibition” value does the source give for `CC(=O)N[C@H]1CCN(c2ccc(C3=NOC(CN[S+](=O)([O-])C(C)C)C3)cc2F)C1` (stereo not given in full) here?
**A.** 0.245%

**Q.** With `C=Cc1cc(O)cc2nc(-c3ccc(O)c(F)c3)oc12` as the molecule, how does the “activity, negative = inhibition” value read?
**A.** 3.81%

**Q.** Which “activity, negative = inhibition” value does the source give for `CCC(C)C(=O)O[C@@H]1[C@@H](O)[C@@H](O[C@H]2O[C@H](CO)[C@@H](O)[C@H](O)[C@H]2O)O[C@H](CO)[C@H]1O` (stereo not given in full) here?
**A.** 2.66% [at 25.7 µM]
